{"source": "PubChem BioAssay (NCI)", "note": "About 83,000 compounds went through this panel and 20% of them were active in at least one assay; those are over-represented in the sample as a whole.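 Interpretation: 100, growth as untreated; towards 0, rising growth inhibition; 0, no net growth; 0 to -100, cell death. Compounds scoring below 10 were considered active.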 Values without a mark were called inactive. Activity calls are given as the source filed them."}
{"test_system": "SK-MEL-2 melanoma", "assay": "NCI-60 one-dose screen, 48 h (100 = growth as untreated, 0 = no growth, -100 = all killed)", "details": "10 µM", "method": "Growth inhibition of the SK-MEL-2 human tumor cell line is measured as a screen for anti-cancer activity. Cells are grown in 96 well plates and exposed to the test compound for 48 hours. Compounds are tested at a single concentration, which is 10^-5 M for most compounds. The reported endpoint is percent growth (GI% or GIPRCNT), where numbers from 0 - 100% represent growth inhibition, and numbers from -100% - 0 represent cell death. For example, a value of 40 represents 60% growth inhibition. A value of 0 means no net growth occurred over the course of the experiment. A value of -40 indicates 40% of cells at the beginning of the experiment died by the end of the experiment. A value of -100 means all cells are dead at the end of the experiment.\nNCI-60 Human Tumor Cell Lines Screen was performed using the standard one-dose NCI protocol, which is described in more detail at https://dtp.cancer.gov/discovery_development/nci-60/default.htm.\nCompounds with GIPRCNT values below 10 were considered active. Activity score was based on GIPRCNT using the following formula: […]\nScore is 0 for GIPRCNT values of 100 or above, 50 for GIPRCNT values of 0, and 100 for GIPRCNT values of -100."}
{"smiles": "O=C1c2ccccc2C(=O)c2c1ccc1c(=O)n(-c3ccccc3C(F)(F)F)nnc21", "growth": "56.5%"}
{"smiles": "C=CCSC(CC)(CC)C(=O)NC", "growth": "109%"}
{"smiles": "CNC(=O)c1cc(Oc2ccc3c(c2)sc2nc(-c4ccc(N)cc4)cn23)ccn1", "growth": "35.8%"}
{"smiles": "Cc1ccc(C(=O)/C=C/c2ccccc2)s1", "growth": "102%"}
{"smiles": "COCCn1cc(-c2nc(-c3cccnc3)cs2)c2cc(F)ccc21", "growth": "106%"}
{"smiles": "COc1ccc(-c2nn(-c3cccc(Cl)c3)cc2-c2c(C#N)c(=O)n3[nH]c(-c4ccc(C)cc4)nc3c2C#N)cc1", "growth": "46%"}
{"smiles": "COC(=O)CC[C@@H](C)[C@H]1CC[C@H]2[C@@H]3CC[C@@H]4C[C@H](O)CC[C@]4(C)[C@H]3C[C@H](O)[C@]12C", "growth": "87.7%"}
{"smiles": "COc1cc(C(=O)/C(C)=C/c2c[nH]c3ccccc23)cc(OC)c1OC", "growth": "28.7%"}
{"smiles": "CCCC1(CN2c3ccccc3Sc3ccc(Cl)cc32)CCN(CC)C1", "note": "(stereo not given)", "growth": "-3.45% (active)"}
{"smiles": "NC(CSC(c1ccccc1)(c1ccccc1)c1cccc2ccccc12)C(=O)O", "note": "(stereo not given)", "growth": "98.6%"}
{"smiles": "COc1cc2c3c(n(C4CCNCC4)c(=O)c2cc1OC)-c1cc2c(cc1C3=O)OCO2", "growth": "76.4%"}
{"smiles": "C=CCn1c(SCC(=O)Nc2ccc(C(=O)/C=C/c3ccc(Cl)cc3)cc2)nnc1-c1cc(-c2ccccc2)nc2ccccc12", "growth": "97.2%"}
{"smiles": "COc1cc(C(=O)n2nc(-c3cc(OC)c(OC)c(OC)c3)nc2N)cc(OC)c1OC", "growth": "91.2%"}
{"smiles": "N#CC1=C(N)Oc2cc(N)ccc2C1c1cccnc1", "note": "(stereo not given)", "growth": "97.4%"}
{"smiles": "N#Cc1c(-c2ccc(Cl)cc2)cc(-c2cc(O)ccc2O)nc1N", "growth": "31.2%"}
{"smiles": "C/C(=N\\O)c1ccc(NC(=O)CSc2nnc(-c3ccccc3)n2-c2ccccc2)cc1", "growth": "118%"}
{"smiles": "C(=N\\Nc1ncnc2sc3c(c12)CCNC3)/c1cccc2ccccc12", "growth": "109%"}
{"smiles": "CS(=O)(=O)c1nccc(-c2c(-c3ccc(OCCc4ccccc4)cc3)nc3sccn23)n1", "growth": "108%"}
{"smiles": "O=C(CSc1nnc(-c2ccc(Cl)cc2)o1)Nc1ccc(C(=O)/C=C/c2ccc(Cl)cc2)cc1", "growth": "101%"}
{"smiles": "CCn1c2ccc(O)cc2c2c(C)c3c[n+](C)ccc3c(C)c21", "growth": "40.9%"}
{"smiles": "COc1cc(-c2nn(-c3cccc(NC(=O)CN4CCOCC4)c3)cc2-c2cccnc2)ccc1Cl", "growth": "82.1%"}
{"smiles": "COc1cc(/C=C/c2cc(/C=C/c3ccc(O)c(OC)c3)nc(N)n2)ccc1O", "growth": "-21% (active)"}
{"smiles": "CC(C)C1=C(O)C2=C(C(=O)C1=O)[C@@]1(C)CCCC(C)(C)[C@@H]1CC2", "growth": "97.7%"}
{"smiles": "CCCN1CN2C(=O)N3CN(CCC)CN4C(=S)N(C1)C2C34", "note": "(stereo not given)", "growth": "102%"}
{"smiles": "COc1ccc(/C=C2\\CCCC3=C2N=C2SC(C)=CN2C3c2ccc(OC)cc2)cc1", "note": "(stereo not given)", "growth": "98.6%"}
{"smiles": "O=C(N/N=C/c1ccc(Cl)cc1)c1ccc(Cc2n[nH]c(=O)c3cccnc23)cc1", "growth": "108%"}
{"smiles": "Cc1cc(C)nc(NS(=O)(=O)c2ccc(Nc3nc4nc(NCc5ccccc5)nc(-c5ccc(O)cc5)c4c(=O)[nH]3)cc2)n1", "growth": "4.65% (active)"}
{"smiles": "CC(=O)Oc1cc(OC(C)=O)c2ccccc2c1OC(C)=O", "growth": "90.5%"}
{"smiles": "N#Cc1c(N)nc(-c2cc(F)cc(C(F)(F)F)c2)nc1-c1ccccc1F", "growth": "90.4%"}
{"smiles": "COc1ccc(-c2cc(-c3ccccc3)nc(SCCCCCCC(=O)NO)n2)cc1", "growth": "78%"}
{"smiles": "O=S(=O)(O)c1ccc(Cl)cc1", "growth": "95.9%"}
{"smiles": "CCN(CC)CCNc1ccc(C)c2sc3cc(Cl)ccc3c(=O)c12", "growth": "36.5%"}
{"smiles": "Cc1cc(Cl)ccc1Nc1nc(C(F)(F)F)ccc1C(=O)N/N=C/c1c(Cl)cccc1Cl", "growth": "-17.4% (active)"}
{"smiles": "COc1ccc(-c2nn(-c3cccc(Cl)c3)cc2-c2c(C#N)c(=O)n3[nH]c(-c4ccccc4)nc3c2C#N)cc1", "growth": "88.6%"}
{"smiles": "O=C(CCC(C(=O)c1ccccc1)c1ccccc1)c1ccccc1", "note": "(stereo not given)", "growth": "45.4%"}
{"smiles": "COc1ccccc1/C=N\\N/C(N)=N\\N=C\\c1ccccc1OC", "growth": "21.4%"}
{"smiles": "COc1cc2c(cc1NC(=O)C(Cl)Cl)-c1ccc(NC(=O)C(Cl)Cl)cc1C2", "growth": "-14.7% (active)"}
{"smiles": "Cc1ccc(NCCN(C)CC(C)O)c2c(=O)c3ccc(Cl)cc3sc12", "note": "(stereo not given)", "growth": "66.8%"}
{"smiles": "COc1ccc(-c2n[nH]nc2-c2cc(OC)c3c(c2OC)OCO3)cc1", "growth": "1.83% (active)"}
{"smiles": "Nc1nccc(OCCO)n1", "growth": "99.5%"}
